In PubChem BioAssay (NCI):
Compounds without any hit were thinned out: in the full panel of roughly 83,000, 20% have a hit.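 Single-dose data. Exposure time 48 hours. Values below 10 considered active.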 Calls of active or inactive are those of the source.

Key:
Test in all cases: NCI-60 one-dose screen, 48 h (100 = growth as untreated, 0 = no growth, -100 = all killed)
Details in all cases: 10 µM unless noted
[1] = test system: NCI-H23 lung
[2] = test system: NCI-H226 lung
[3] = test system: NCI-H322M lung
[4] = test system: HOP-62 NSCLC
[5] = test system: NCI-H460 lung
[6] = test system: HOP-92 NSCLC
[7] = test system: NCI-H522 lung
[8] = test system: A549/ATCC NSCLC
[9] = test system: 786-0 renal
[10] = test system: COLO 205 colon
[11] = test system: DU-145 prostate
[12] = test system: K-562 leukemia
[13] = test system: MALME-3M melanoma
[14] = test system: MDA-MB-231 breast
[15] = test system: RXF 393 renal
[16] = test system: SF-268 CNS
[17] = test system: SF-295 CNS
[18] = test system: SF-539 CNS
[19] = test system: UACC-257 melanoma
[20] = test system: M14 melanoma

Measured: growth

CC1(C)OC(=O)C(=Cc2cccc(Br)c2)C(=O)O1
inactive: [1] 103% | [2] 96.2% | [3] 113% | [4] 88.1% | [5] 105% | [6] 85.8% | [7] 77.5% | [8] 87.9% | [9] 109% | [10] 104% | [11] 112% | [12] 98.6% | [13] 108% | [14] 107% | [15] 96.4% | [16] 102% | [17] 102% | [18] 108% | [19] 85.8% | [20] 109%

CCCCCCCCn1ccc2cc(NC(=O)Cn3cc(CN4CCCCCC4)nn3)ccc21
inactive: [1] 52.3% | [2] 38.6% | [3] 26.7% | [4] 55.7% | [6] 24% | [7] 52.4% | [8] 50.6% | [11] 30.7% | [15] 29.2% | [16] 15.5%
active: [5] -58.7% | [9] -71.9% | [10] -70.1% | [12] -62.2% | [13] -88.6% | [14] -26% | [17] -71.3% | [18] -73.9% | [19] -49.2% | [20] -68.3%

Cc1ccc(/C=C(\C#N)C(=O)Nc2ncc(Cc3cc(Cl)ccc3Cl)s2)o1
active: [17] 5.34%
inactive: [1] 67.1% | [2] 90.1% | [3] 47.3% | [4] 41.6% | [5] 30.6% | [6] 77% | [7] 48.6% | [8] 39.8% | [9] 46.9% | [10] 102% | [11] 60% | [12] 24.6% | [13] 54.3% | [14] 76.4% | [15] 38.3% | [16] 44.2% | [18] 16.9% | [19] 35.3% | [20] 69.4%

CC(C)CCC[C@@H](C)C1CCC2C3CCC4=C/C(=N/OCCN(C)C)CC[C@]4(C)C3CC[C@@]21C (stereo not given in full)
inactive: [1] 84.7% | [2] 95.8% | [3] 79.9% | [4] 80.5% | [5] 98.5% | [6] 50% | [7] 66.3% | [8] 77.7% | [9] 76% | [10] 98% | [11] 91.7% | [12] 73.6% | [13] 91.2% | [14] 89.4% | [15] 91.6% | [16] 65.9% | [17] 68.4% | [18] 93.2% | [19] 97.5% | [20] 93.3%

CCN1C(=O)N(CC)C2C1NN=C1SCC(=O)N12 (stereo not given)
inactive: [1] 96.1% | [2] 91.6% | [3] 103% | [4] 100% | [5] 103% | [6] 114% | [7] 77.5% | [8] 102% | [9] 95.8% | [10] 44.7% | [11] 101% | [12] 47.9% | [13] 77% | [14] 59.4% | [15] 107% | [16] 98.6% | [17] 100% | [18] 92.9% | [19] 22.2% | [20] 85%

C#Cc1cccc(Oc2ccc(NC(=O)CCl)cc2)c1
active: [7] -32.6% [8.25 µM] | [12] 7.79% [8.25 µM]
inactive: [1] 20.7% [8.25 µM] | [2] 55.9% [8.25 µM] | [3] 100% [8.25 µM] | [4] 83.5% [8.25 µM] | [5] 19% [8.25 µM] | [6] 81.2% [8.25 µM] | [8] 68.3% [8.25 µM] | [9] 74.8% [8.25 µM] | [10] 61.6% [8.25 µM] | [11] 72% [8.25 µM] | [13] 21.3% [8.25 µM] | [14] 41.1% [8.25 µM] | [15] 62.6% [8.25 µM] | [16] 49.5% [8.25 µM] | [17] 85.5% [8.25 µM] | [18] 47% [8.25 µM] | [19] 75.8% [8.25 µM] | [20] 24.6% [8.25 µM]

COc1ccc(C/C(C)=C(/c2ccc(OCCN3CCCCCC3)cc2)c2ccc(OC(=O)NCc3ccccc3)cc2)cc1
inactive: [1] 86.4% | [2] 101% | [3] 93.2% | [4] 91.1% | [5] 70.7% | [6] 56% | [7] 75.2% | [8] 77% | [9] 83.5% | [10] 85.7% | [11] 95.6% | [12] 28% | [13] 95.2% | [14] 83.9% | [15] 84% | [16] 88.4% | [17] 98.2% | [18] 96.7% | [19] 94.7% | [20] 95.6%

CCC(C)Nc1ccc(NC(C)CC)cc1 (stereo not given)
active: [10] 9.48%
inactive: [1] 74.5% | [2] 91.3% | [3] 86.4% | [4] 84.8% | [5] 101% | [6] 90.5% | [7] 54.9% | [8] 94.7% | [9] 74% | [11] 109% | [12] 54.2% | [13] 73.4% | [14] 82% | [15] 81.8% | [16] 96.6% | [17] 111% | [18] 90.7% | [19] 21.1% | [20] 98.9%

Cn1cc(-c2csc(-c3cn(C(=O)OC(C)(C)C)c4ccccc34)n2)c2ccnc(Cl)c21
inactive: [1] 57.1% | [2] 46.4% | [3] 85.3% | [4] 72.4% | [5] 22.4% | [6] 58.5% | [7] 50% | [8] 26.8% | [9] 67.2% | [10] 39.8% | [11] 74.1% | [12] 68.1% | [13] 90% | [14] 38.3% | [15] 63.6% | [16] 71.8% | [17] 62.4% | [18] 68.3% | [19] 59.5% | [20] 79%

CCNc1nc(-c2ccc(F)cc2)c(C#N)c(=O)n1C
active: [6] -1.14%
inactive: [1] 73.8% | [2] 55% | [3] 57.2% | [4] 51.8% | [5] 74.7% | [7] 52.1% | [8] 58.9% | [9] 64.3% | [10] 62.8% | [11] 63.4% | [12] 100% | [13] 93% | [14] 33.6% | [15] 44% | [16] 58.5% | [17] 59.7% | [18] 59.7% | [19] 102% | [20] 82.8%

CCc1cccc(Sc2cc(C(=O)N3Cc4ccc(OCCN(C)C)cc4C3)ccc2O)c1
inactive: [1] 41.2% | [2] 89.3% | [3] 62.9% | [4] 71.5% | [5] 38.9% | [6] 57.1% | [7] 66.8% | [8] 43.1% | [9] 70.6% | [10] 109% | [11] 38.9% | [12] 22% | [13] 57.3% | [14] 80% | [15] 72.2% | [16] 63.8% | [17] 78.4% | [18] 89% | [19] 63.3% | [20] 78.1%

C[C@@H](CO)[C@@H]1CC[C@]2(C(=O)N3CCN(C)CC3)CC[C@]3(C)[C@H](CC[C@@H]4[C@@]5(C)CC[C@H](O)C(C)(C)[C@@H]5CC[C@]43C)[C@@H]12
active: [12] 4.66%
inactive: [1] 78.5% | [2] 81.4% | [3] 99.7% | [4] 116% | [5] 49.4% | [6] 47.7% | [7] 74.1% | [8] 88.6% | [9] 74% | [10] 90.2% | [11] 67.7% | [13] 105% | [14] 82.8% | [15] 81.5% | [16] 56.7% | [17] 90.4% | [18] 86.1% | [19] 98% | [20] 101%

N#Cc1c(-c2ccccc2)cc(-c2ccccc2)n(CCCC(=O)NO)c1=O
inactive: [1] 31.2% | [2] 13% | [3] 35.3% | [4] 22.2% | [6] 30.4% | [7] 21.8% | [8] 22.8% | [9] 17.7% | [10] 18.3% | [11] 26.1% | [13] 11.1% | [14] 35.1% | [16] 37.3% | [17] 13.8% | [18] 20.6% | [19] 37.6% | [20] 18.6%
active: [5] 8.19% | [12] 7.36% | [15] -1.83%

O=C(O)CCCc1cnc2c3sccc3nc(SCc3c(Cl)cccc3Cl)n12
active: [7] -12.5%
inactive: [1] 62.2% | [2] 83.1% | [3] 55.3% | [4] 33.9% | [5] 22.2% | [6] 58.7% | [8] 59.5% | [9] 38.5% | [10] 28.3% | [11] 59.3% | [12] 20.7% | [13] 59.2% | [14] 69.6% | [15] 54.6% | [16] 50.3% | [17] 27.2% | [18] 41% | [19] 53% | [20] 33%

O=C1Nc2ccccc2C2c3cccn3-c3ccccc3N12 (stereo not given)
inactive: [1] 81% | [2] 89.5% | [3] 83% | [4] 58.2% | [5] 88.9% | [6] 57.8% | [8] 61.7% | [9] 87.8% | [10] 60.5% | [11] 94.8% | [12] 23.9% | [13] 71.7% | [14] 47.1% | [15] 51.7% | [16] 79% | [17] 78.6% | [18] 83.2% | [19] 77.6% | [20] 53%
active: [7] 8.49%

C=CCCC(=O)N1C=CC(=O)[C@H](O)[C@@H]1/C=C/c1ccccc1
inactive: [1] 52.8% [100 µM] | [2] 26.8% [100 µM] | [3] 59% [100 µM] | [4] 35.3% [100 µM] | [5] 15.2% [100 µM] | [6] 70.6% [100 µM] | [7] 74.1% [100 µM] | [8] 52% [100 µM] | [9] 14.2% [100 µM] | [10] 34% [100 µM] | [11] 35.7% [100 µM] | [12] 26.3% [100 µM] | [13] 89.3% [100 µM] | [14] 52.3% [100 µM] | [15] 78.9% [100 µM] | [16] 35.9% [100 µM] | [17] 33.4% [100 µM] | [18] 19.2% [100 µM] | [19] 64.9% [100 µM]
active: [20] -19.8% [100 µM]
